Compounds with a hit are over-represented: about 3.8% of the library has one in this group of screens.
Mtb hypoxia rep – PubChem AID 1159583; M. tuberculosis hypoxia-regulated fluorescent reporter, fluorescence; fluorescence inhibition, % (concentration not given with the values); 300,000 tested, 0.1% active; in the data active means fluorescence inhibition mostly above about 23%, no sharp cut-off; inactive means mostly below about 17%
Yp Topo-I inh – Yersinia pestis topoisomerase I inhibitors, primary screen, biochemical, cleavage product accumulation, plate reader, single point; 360,000 tested, 0.064% active; activity, % at 10 µM; Y. pestis Topo-I cleavage product accumulation; AID 504884, 2011; in the data active means activity above about 50%, passing the limit was not always enough
Mtb FBA inh – Mtb FBA enzyme inhibitors, primary screen, biochemical, fluorescence, strain H37Rv; Fructose-bisphosphate aldolase (Mycobacterium tuberculosis (strain ATCC 25618 / H37Rv)), …; purified M. tuberculosis FBA, fluorescence read-out; 360,000 tested, 2.3% active; inhibition, % at 1 µM; in the data active means inhibition above about 27%;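 further: 0% = vehicle and 100% = reference inhibitor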
Target sequence (P9WQA3 whole entry, looked up): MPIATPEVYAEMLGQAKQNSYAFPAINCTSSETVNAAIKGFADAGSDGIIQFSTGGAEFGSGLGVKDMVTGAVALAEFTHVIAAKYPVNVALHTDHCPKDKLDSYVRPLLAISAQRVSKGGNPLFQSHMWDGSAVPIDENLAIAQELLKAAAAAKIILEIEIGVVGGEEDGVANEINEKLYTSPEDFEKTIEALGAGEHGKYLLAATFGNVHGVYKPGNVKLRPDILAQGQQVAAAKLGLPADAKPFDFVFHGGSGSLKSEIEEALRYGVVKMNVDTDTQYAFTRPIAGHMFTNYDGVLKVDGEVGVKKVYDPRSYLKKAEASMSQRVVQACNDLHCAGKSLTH
PrP 5UTR inh – inhibition of PrP 5' UTR reporter expression; cell-based PrP 5' UTR mRNA reporter, plate reader; inhibition, % (test concentration not listed); 340,000 tested, 0.35% active; in the data active means inhibition above about 52%; further: 0 = median of the neutral control wells
GDH-TPI inh – GDH-TPI coupling enzyme inhibitors, primary screen, artefact control for M. tuberculosis FBA inhibitor project, biochemical, absorbance, full deck; GDH-TPI coupled enzyme counterscreen, NADH absorbance; inhibition, % at 4.8 µM; 360,000 tested, 1.2% active; AID 588335, 2011; in the data active means inhibition above about 30%;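 further: 0% = DMSO wells and 100% = wells lacking the enzyme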
PrPC surface inh – inhibitors of human cell surface prion protein PrPC, primary screen, cell-based, TR-FRET | Major prion protein (Homo sapiens), P04156 | TR-FRET read-out | inhibition, % at 13.8 µM | 370,000 tested, 0.43% active | AID 720596, 2013; in the data active means inhibition above about 24%; further: 0% = median of the test wells and 100% = reference compound wells
The depositor's hits bear a star; x = not tested or not shown; + = active, no number.

SMILES | Mtb hypoxia rep | Yp Topo-I inh | Mtb FBA inh | PrP 5UTR inh | GDH-TPI inh | PrPC surface inh
CN1CCN(CCCNC(=O)c2ccc3c(c2)N(Cc2ccccc2)CCS3)CC1 | x | -14 | 190* | -15 | 9 | 5
CN(C)C(=O)C1CC1C(NC(=O)OCc1ccccc1)c1ccccc1 (stereo not drawn) | 8 | x | x | x | x | x
CSc1nccc(Oc2cncc(Cl)c2)n1 | 0 | -1 | 0 | -11 | -4 | 7
CCOC(=O)c1c(NC(=O)c2ccc(N3C(=O)[C@@H]4[C@H](C3=O)[C@H]3C=C[C@@H]4C3)cc2)sc2c1CC(C)CC2 (stereo partly drawn) | 5 | 0 | 137* | -28 | 1 | -1
Cc1ccc(C(=O)Nc2cccc(C(=O)NN=Cc3ccc(F)cc3)c2)cc1 | 2 | x | x | x | x | x
COc1ccccc1-c1nc(C#N)c(N2CCCCCC2)o1 | 0 | 22 | + | -22 | 15 | 4
COC(=O)c1cccc(C23CC4(C2)C(CN(C)C4c2ccccc2)C3c2ccc(C(F)(F)F)cc2)c1 (stereo not drawn) | 12 | x | x | x | x | x
O=S(=O)(N/N=C/c1ccc(N2CCOCC2)cc1)c1ccc(Br)cc1 | x | -5 | 1 | x | 36* | 0
O=c1[nH]ncc(N/N=C/c2ccccc2)c1Cl | x | 3 | 0 | -29 | 80* | -10
Cc1noc(C)c1COC(=O)C(C)NS(=O)(=O)c1ccc(Cl)c(Cl)c1 (stereo not drawn) | -5 | x | x | x | x | x
CCCCn1nnnc1SCC(=O)c1ccc(C)c(C)c1 | x | 52* | 0 | -8 | -1 | 10
COc1ccc(CNC(=O)CN(Cc2ccc(C)cc2)S(=O)(=O)c2ccc(Cl)cc2)cc1 | 7 | 52* | -2 | -18 | 1 | -6
Cc1ccc2cc(C=NNC(=O)CN3CCOCC3)c(Cl)nc2c1 | 1 | x | x | x | x | x
NC(=O)N\N=C/C=C/C=C/c1ccc(F)cc1 | x | 0 | -5 | -2 | 53* | 3
O=C(O)c1cccc(Cn2c(Cl)c(/C=N/NC(=O)c3cccc(O)c3)sc2=O)c1 | x | 8 | 4 | -20 | 50* | -3
COc1cc2c(cc1OC)C(c1ccc(-c3ccc(Cl)cc3Cl)o1)=NCC2 | 6 | 28 | 2 | -8 | 32* | 3
COc1ccc(N2CCN(C(=O)CSc3ncccc3-c3nc4ccccc4[nH]3)CC2)cc1 | 3 | 7 | 13 | -10 | -4 | x
CN(C)c1ccc2cc(S(=O)(=O)O)cc(O)c2c1 | 2 | -17 | 169* | 3 | 15 | -25
COc1ccc2c(=O)cc(-c3ccccc3F)oc2c1 | -2 | -2 | 11 | -41 | 3 | -1
CCOC(=O)c1c(N)n(C2CC(C)(C)NC(C)(C)C2)c2nc3ccccc3nc12 | -11 | -17 | 154* | 13 | 23 | x
Cc1cc2nc(-c3ccc[nH]c3=O)n(Cc3cccc(F)c3)c2cc1C | 8 | 7 | 149* | -25 | 23 | 8
C=C1C=C(C)C(C)(O)CC(O)CC(=O)C(O)C(O)C(C)CC(C)OC(=O)C(C)=CCCC=CC(OC)C(O)CC(C)C1 (stereo not drawn) | 6 | x | x | x | x | x
COc1cc(CC(=O)NC(c2ccccc2)c2ccccc2)cc(OC)c1OC | 3 | 12 | 1 | -11 | 7 | 12
CCOC(=O)C1CCC(C(=O)OCC)N1c1ccc(C=O)cc1 (stereo not drawn) | x | 6 | 2 | x | 33* | 5
O=C(CNC(=O)c1ccc(S(=O)(=O)N2CCCC2)cc1)NN=Cc1ccc(F)cc1 | 5 | x | x | x | x | x
SMILES | Mtb hypoxia rep | Yp Topo-I inh | Mtb FBA inh | PrP 5UTR inh | GDH-TPI inh | PrPC surface inh
COc1cccc(/C=C(/C(=O)OCC(=O)NC2CCCC(C)C2C)c2ccccc2)c1 (stereo not drawn) | 15 | 60* | 0 | -17 | 7 | -4
CCOc1ncccc1C(=O)Nc1cc2c(cc1Br)OCCO2 | 36* | 11 | 0 | -52 | 10 | -6
COc1cccc(N/C=C(\C#N)c2ccc(OCCCF)cc2)c1 | x | 7 | 2 | -40 | 33* | 3
CC(CC(=O)NC12CC3CC(CC(C3)C1)C2)=NNC(=O)c1ccc(C)cc1 | 3 | x | x | x | x | x
O=C(N/N=C/C(Br)=C/c1ccccc1)c1cnccn1 | x | -4 | 0 | -41 | 37* | -17
O=C1C(=O)N(CCO)C(c2ccc(Br)cc2)/C1=C(\O)c1ccccc1 (stereo not drawn) | -7 | 2 | 2 | 5 | 33* | 1
CCN(CC)c1ccc(C=Nc2ccccc2)c(O)c1 | x | -11 | -2 | -1 | 34* | -4
COc1ccc(C/C(O)=C(\C#N)c2nc3ccccc3s2)cc1 | x | 2 | -3 | -13 | 46* | x
CCC(C)N=Cc1c(Nc2ccccc2)nc2c(C)cccn2c1=O (stereo not drawn) | 51* | 1 | 0 | -2 | 6 | 6
CCOC(=O)CNC(=O)c1ccccc1Br | x | -1 | + | -38 | 3 | 7
Cc1cccc(N(C)S(=O)(=O)c2ccc3[nH]cc(C(=O)N4CCOCC4)c(=O)c3c2)c1 | x | -4 | 6 | -5 | 9 | 7
COc1ccc(C2=NN3C(=O)c4c(ccc(OC)c4OC)C3C2)cc1 (stereo not drawn) | 9 | 2 | 1 | -21 | 36* | -12
CCOC(=O)C1=C(C)NC(C)=C(C(=O)OCC)C1c1ccc(OC)c(OC)c1 | x | 2 | 7 | x | 6 | 2
CN(C)c1ccc(/C=N/NC(=O)c2cc(-c3ccc4c(c3)OCO4)n[nH]2)cc1 | x | -12 | 3 | -27 | 36* | -3
COc1ccc2nc3ccccc3[n+]([O-])c2c1 | 9 | -10 | 4 | -62 | 15 | -31
S=c1[nH]nc(-c2ccc3ccccc3n2)o1 | -6 | -8 | 3 | -18 | 38* | -1
Cc1c(/C=N/NC(=O)c2cc(Br)ccc2O)c(=O)n(C)c(=O)n1C | x | 6 | 0 | -2 | 31* | -6
CC1CN(C(C)CO)C(=O)c2cc(NC(=O)NC3CCCCC3)ccc2OC1CN(C)S(C)(=O)=O (stereo not drawn) | 7 | x | x | x | x | x
C=C(C)COc1ccc2c(C)c(CCC(=O)NC3CC3)c(=O)oc2c1 | 5 | 10 | + | -9 | 18 | 7
Cc1ccc(S(=O)(=O)c2c(N)n(CCCN(C)C)c3nc4ccccc4nc23)cc1 | 10 | 0 | 128* | -7 | 42* | -2
CC(/C=N/NC(=O)c1cccs1)=C\c1ccccc1 | x | 11 | -3 | -56 | 32* | 1
O=c1[nH]c(=O)c2nnc(NN=Cc3ccccc3F)nc2[nH]1 | -6 | x | x | x | x | x
N#C/C(=C\c1ccc(Cl)cc1)c1nc2ccccc2o1 | x | -1 | 2 | -20 | 10 | 9
COC(=O)[C@@]12CCCN1C(c1ccc(-c3ccc(OC)cc3)cc1)C1C(=O)N(C)C(=O)C12 (stereo partly drawn) | 13 | x | x | x | x | x

High-throughput results deposited in PubChem BioAssay by several laboratories.
